# How the values were obtained:
# Assay in all cases: DAPPL (digital affinity profiling via proximity ligation, sequencing); 10 mM Tris-HCl pH 7.5, 50 mM NaCl, 1 mM DTT, 4% glycerol, room temperature, 30 min; GST-TFs on glutathione beads, 16-mer random dsDNA library, 0.1% formaldehyde crosslink after washing; high values mean tight binding
# Conditions in all cases: protein: recombinant; tags: N-terminal GST; dsDNA, one strand shown
# FLI1 = molecular target: T1, FLI1 (Homo sapiens, UniProt Q01543 1-452)
# T1 sequence: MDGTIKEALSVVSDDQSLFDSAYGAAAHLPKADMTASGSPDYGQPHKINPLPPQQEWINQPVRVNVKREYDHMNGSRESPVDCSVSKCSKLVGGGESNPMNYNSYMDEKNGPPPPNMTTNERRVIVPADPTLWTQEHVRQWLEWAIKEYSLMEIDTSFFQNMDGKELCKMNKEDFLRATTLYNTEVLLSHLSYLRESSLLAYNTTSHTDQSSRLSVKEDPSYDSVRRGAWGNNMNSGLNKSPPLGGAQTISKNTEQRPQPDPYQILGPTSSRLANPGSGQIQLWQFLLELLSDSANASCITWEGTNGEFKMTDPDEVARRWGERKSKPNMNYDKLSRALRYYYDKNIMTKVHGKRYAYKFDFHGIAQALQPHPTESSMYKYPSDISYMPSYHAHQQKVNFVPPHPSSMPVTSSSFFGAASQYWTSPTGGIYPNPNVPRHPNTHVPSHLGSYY
# In short: (§1)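 In yeast, human transcription factors were expressed with a GST fusion, then pulled down on glutathione beads and given DNA barcodes. Pooled with a tag-only sample, they were exposed to 200 nmole of a 16-mer random double-stranded DNA library (Tris/NaCl/DTT/glycerol buffer, room temperature, 30 min), washed, crosslinked with 0.1% formaldehyde, proximity-ligated using BsaI/T4 ligase for 1 h at 37 °C, PCR-amplified and read on an Illumina NextSeq500. Each hexamer's frequency of reads for a factor, divided by the matching frequency for the tag-only sample, gives the binding signal.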
# ELK1 = molecular target: T2, ELK1 (Homo sapiens, UniProt P19419 1-428)
# T2 sequence: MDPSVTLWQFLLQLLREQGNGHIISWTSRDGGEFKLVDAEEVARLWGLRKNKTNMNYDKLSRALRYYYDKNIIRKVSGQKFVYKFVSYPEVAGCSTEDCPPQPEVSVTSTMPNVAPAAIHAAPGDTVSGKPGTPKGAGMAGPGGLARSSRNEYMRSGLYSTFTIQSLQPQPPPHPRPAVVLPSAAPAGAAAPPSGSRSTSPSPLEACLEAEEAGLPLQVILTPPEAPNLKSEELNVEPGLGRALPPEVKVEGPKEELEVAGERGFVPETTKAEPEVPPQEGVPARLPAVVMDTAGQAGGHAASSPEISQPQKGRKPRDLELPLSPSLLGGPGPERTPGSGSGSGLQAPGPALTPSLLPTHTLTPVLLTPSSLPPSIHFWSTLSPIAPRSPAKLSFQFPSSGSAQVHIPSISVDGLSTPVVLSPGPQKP
# In short: as §1
# GABPA = molecular target: T3, GABPA (Homo sapiens, UniProt Q06546 1-454)
# T3 sequence: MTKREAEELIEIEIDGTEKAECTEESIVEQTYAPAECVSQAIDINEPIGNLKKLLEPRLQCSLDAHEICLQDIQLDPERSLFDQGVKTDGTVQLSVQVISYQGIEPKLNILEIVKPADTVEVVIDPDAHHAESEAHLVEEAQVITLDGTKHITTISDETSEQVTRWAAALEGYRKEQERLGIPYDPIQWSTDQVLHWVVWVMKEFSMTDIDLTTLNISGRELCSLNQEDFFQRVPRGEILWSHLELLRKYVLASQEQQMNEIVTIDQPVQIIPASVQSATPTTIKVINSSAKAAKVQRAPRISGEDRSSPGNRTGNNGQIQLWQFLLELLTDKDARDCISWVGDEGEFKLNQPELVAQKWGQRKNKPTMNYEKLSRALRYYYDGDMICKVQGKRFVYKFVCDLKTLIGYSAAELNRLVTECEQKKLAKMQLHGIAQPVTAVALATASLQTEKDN
# In short: as §1
# ERG = molecular target: T4, ERG (Homo sapiens, UniProt P11308 1-479)
# T4 sequence: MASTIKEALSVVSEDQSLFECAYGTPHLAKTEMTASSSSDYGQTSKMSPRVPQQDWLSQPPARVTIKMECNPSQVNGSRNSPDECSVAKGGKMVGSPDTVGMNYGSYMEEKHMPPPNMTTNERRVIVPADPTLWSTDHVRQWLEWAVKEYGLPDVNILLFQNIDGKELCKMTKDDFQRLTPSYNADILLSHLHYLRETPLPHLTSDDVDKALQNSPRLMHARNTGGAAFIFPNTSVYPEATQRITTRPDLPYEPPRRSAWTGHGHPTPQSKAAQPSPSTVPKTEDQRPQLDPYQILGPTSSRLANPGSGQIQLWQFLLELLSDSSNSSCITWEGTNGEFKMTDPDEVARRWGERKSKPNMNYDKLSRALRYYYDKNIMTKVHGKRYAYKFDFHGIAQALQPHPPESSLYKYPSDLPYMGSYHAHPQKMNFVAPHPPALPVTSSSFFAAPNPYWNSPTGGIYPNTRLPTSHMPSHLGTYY
# In short: as §1
# ELF1 = ELF1 (Homo sapiens, UniProt P32519 1-619)
# Sequence of ELF1 (P32519 whole entry): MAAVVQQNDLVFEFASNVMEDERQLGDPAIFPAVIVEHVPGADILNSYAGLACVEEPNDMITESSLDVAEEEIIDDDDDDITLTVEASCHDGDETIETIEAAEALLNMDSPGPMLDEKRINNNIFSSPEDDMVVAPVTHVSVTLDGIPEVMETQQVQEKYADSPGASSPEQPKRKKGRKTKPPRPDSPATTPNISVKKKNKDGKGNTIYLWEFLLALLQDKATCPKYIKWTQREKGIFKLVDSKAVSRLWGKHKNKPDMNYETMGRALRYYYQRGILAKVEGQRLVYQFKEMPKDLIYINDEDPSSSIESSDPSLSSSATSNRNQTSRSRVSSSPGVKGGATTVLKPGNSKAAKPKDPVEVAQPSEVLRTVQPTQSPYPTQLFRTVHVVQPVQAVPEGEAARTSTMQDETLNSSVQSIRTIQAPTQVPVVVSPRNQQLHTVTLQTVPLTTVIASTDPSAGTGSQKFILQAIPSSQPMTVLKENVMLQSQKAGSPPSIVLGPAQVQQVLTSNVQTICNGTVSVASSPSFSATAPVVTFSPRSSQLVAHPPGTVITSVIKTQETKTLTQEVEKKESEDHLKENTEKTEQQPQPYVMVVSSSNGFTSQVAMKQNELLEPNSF
# In short: as §1
# EHF = molecular target: T5, EHF (Homo sapiens, UniProt Q9NZC4 1-300)
# T5 sequence: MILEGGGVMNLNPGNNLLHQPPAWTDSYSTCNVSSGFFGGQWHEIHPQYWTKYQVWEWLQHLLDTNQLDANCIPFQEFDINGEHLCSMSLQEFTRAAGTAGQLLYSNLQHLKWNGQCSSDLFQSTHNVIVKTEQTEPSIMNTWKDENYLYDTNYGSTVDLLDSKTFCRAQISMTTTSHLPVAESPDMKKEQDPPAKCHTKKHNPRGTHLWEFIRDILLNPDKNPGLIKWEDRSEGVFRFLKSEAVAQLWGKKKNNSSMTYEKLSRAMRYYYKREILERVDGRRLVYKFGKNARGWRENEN
# In short: as §1
# FEV = molecular target: T6, FEV (Homo sapiens, UniProt Q99581 1-238)
# T6 sequence: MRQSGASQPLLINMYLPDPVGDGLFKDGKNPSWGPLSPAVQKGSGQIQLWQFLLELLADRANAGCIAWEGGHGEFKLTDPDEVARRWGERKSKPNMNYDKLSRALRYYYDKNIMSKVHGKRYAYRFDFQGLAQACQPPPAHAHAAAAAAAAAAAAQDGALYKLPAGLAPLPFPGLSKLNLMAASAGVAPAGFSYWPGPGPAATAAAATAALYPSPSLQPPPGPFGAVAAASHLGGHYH
# In short: as §1
# SPIC = molecular target: T7, SPIC (Homo sapiens, UniProt Q8N5J4 1-248)
# T7 sequence: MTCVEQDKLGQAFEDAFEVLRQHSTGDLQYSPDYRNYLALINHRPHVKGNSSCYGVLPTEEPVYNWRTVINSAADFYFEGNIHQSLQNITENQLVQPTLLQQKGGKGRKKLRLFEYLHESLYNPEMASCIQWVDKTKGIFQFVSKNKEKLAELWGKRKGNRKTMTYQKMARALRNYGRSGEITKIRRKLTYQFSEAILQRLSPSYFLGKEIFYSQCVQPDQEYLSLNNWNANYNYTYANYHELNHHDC
# In short: as §1
# ELF4 = ELF4 (Homo sapiens, UniProt Q99607 1-663)
# Sequence of ELF4 (Q99607 whole entry): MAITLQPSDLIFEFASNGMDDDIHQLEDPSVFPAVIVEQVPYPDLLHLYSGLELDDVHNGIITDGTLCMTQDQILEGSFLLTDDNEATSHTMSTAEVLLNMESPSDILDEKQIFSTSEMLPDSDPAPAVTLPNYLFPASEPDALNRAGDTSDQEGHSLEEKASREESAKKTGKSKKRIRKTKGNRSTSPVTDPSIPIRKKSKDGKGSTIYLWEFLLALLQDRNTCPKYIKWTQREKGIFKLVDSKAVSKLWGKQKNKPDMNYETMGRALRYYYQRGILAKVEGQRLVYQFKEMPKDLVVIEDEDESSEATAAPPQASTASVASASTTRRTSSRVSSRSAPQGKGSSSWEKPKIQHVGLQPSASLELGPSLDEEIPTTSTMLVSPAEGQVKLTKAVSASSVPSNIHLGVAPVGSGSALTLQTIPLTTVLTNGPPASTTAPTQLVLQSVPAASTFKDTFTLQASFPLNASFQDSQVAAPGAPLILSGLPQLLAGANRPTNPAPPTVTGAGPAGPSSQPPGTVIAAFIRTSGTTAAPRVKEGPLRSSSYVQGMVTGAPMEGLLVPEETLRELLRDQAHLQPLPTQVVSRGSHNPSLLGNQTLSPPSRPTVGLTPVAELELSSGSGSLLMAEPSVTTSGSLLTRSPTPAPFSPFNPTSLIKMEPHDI
# In short: as §1
sequence,measurement,setting,value
CACACC,binding signal,FLI1,"1.07 fold enrichment (6-mer frequency, TF over GST control)"
same,binding signal,ELK1,"1.07 fold enrichment (6-mer frequency, TF over GST control)"
same,binding signal,GABPA,"1.01 fold enrichment (6-mer frequency, TF over GST control)"
same,binding signal,ERG,"1.04 fold enrichment (6-mer frequency, TF over GST control)"
same,binding signal,ELF1,"1.02 fold enrichment (6-mer frequency, TF over GST control)"
same,binding signal,EHF,"1.04 fold enrichment (6-mer frequency, TF over GST control)"
same,binding signal,FEV,"1.07 fold enrichment (6-mer frequency, TF over GST control)"
same,binding signal,SPIC,"1.09 fold enrichment (6-mer frequency, TF over GST control)"
same,binding signal,ELF4,"1.06 fold enrichment (6-mer frequency, TF over GST control)"
